# Results: ChEMBL document CHEMBL4513216, “Probing the Open Global Health Chemical Diversity Library for Multistage-Active Starting Points for Next-Generation Antimalarials” (ACS Infect Dis, 2020)
# The whole screen tested about 69,000 compounds, of which about 8,600 (12%) showed an effect of 50% or more. Shown is part of a subset that was picked to be rich in strong results.
# System: Plasmodium berghei
# Assay: Screen against P. berghei liver stage (PbLuc), transformed with Luciferase, at 10uM
# Type: functional, HepG2
# Details: tested at 10 uM
row,SMILES,INHIBITION [%]
1,CCCn1cc2nc(N3CCCC3)[nH]cc-2c1=O,44.9
2,Cc1nc(-n2nc(C3CC3)cc2NC(=O)C(C)C)[nH]c(=O)c1C,93.2
3,CN(C)C(=O)C1(c2cnccn2)CCCN1C(=O)Cc1ccccc1 (stereo not drawn),28.475
4,Cc1cc(NC(=O)NCC(C(C)C)N2CCOCC2)n(C)n1 (stereo not drawn),28.8
5,CCC(=O)NC1CCN(c2cccc(CC)c2)CC1,50.4
6,Cc1cc(C(NC(=O)CNS(C)(=O)=O)C(C)C)c(C)s1 (stereo not drawn),22.3
7,COc1cc(C(=O)N2CC(Oc3ccccc3Cl)C2)ccn1,27.5
8,CCc1nccn1CC(=O)Nc1cccc(C(=O)N(C)C)c1,0.0996
9,Cc1n[nH]cc1CNC(C)c1cccc(N2CCCC2=O)c1 (stereo not drawn),0.643
10,COc1cccc(-n2cc3[nH]c(=O)[nH]n3c2=O)c1,3.68
11,Cc1noc([C@@H]2CC[C@@H]3[C@@H](CCN3c3nnc(C)s3)O2)n1,50.4
12,O=C(Nc1cccc(C(=O)OCC2CCCN2)c1)c1ccoc1 (stereo not drawn),-97.2
13,Cc1cc(C)n(-c2nc(C(=O)NCCS(=O)(=O)N3CCCCC3)cs2)n1,0.696
14,Clc1ccccc1OCCc1cc(C2CCNC2)n[nH]1 (stereo not drawn),-57.4
15,O=C(CCc1ccc(Cl)s1)NCc1nnc2n1CCCCC2,5.9
16,Cn1ccnc1SCCNc1cc(N2CCOCC2)ncn1,-7.85
17,CCc1nc(N2CCN(c3ncccc3C#N)CC2)c2cnn(C)c2n1,53.7
18,Clc1cccnc1OC1CCNCC1,28.6
19,CN(C)CCOCc1nnc2n1CCN(Cc1ccco1)C2,-13.7
20,O=C(NCc1ccc(Cl)s1)c1cc(CN2CCCC(O)C2)on1 (stereo not drawn),49.9
21,CN(Cc1ccsc1)C(=O)CN1CCOC(Cn2cncn2)C1 (stereo not drawn),5.7
22,CC(C)Oc1cccc(CNC(Cc2ccsc2)c2nccs2)c1 (stereo not drawn),44.3
23,Cn1nc(C(=O)NCc2ccccn2)c2c1CCS(=O)(=O)C2,-45

row,SMILES,INHIBITION [%]
1,CC(C)N(Cc1ccc(C(=O)O)o1)C(C)C,69.6
2,CN(Cc1cnn(C)c1)C(=O)CN1CCCC(Cn2cncn2)C1 (stereo not drawn),7.67
3,CC(C)c1nc(CN(C)Cc2ccc(O)c(C(=O)O)c2)cs1,-14.1
4,CCNC(=O)C1(Cc2ccc(-c3ccccc3)cc2)CCCNC1 (stereo not drawn),-0.232
5,c1ccc([C@@H]2CN(Cc3cccnc3)C[C@H]2c2cc[nH]n2)cc1,27.2
6,Cc1cccc(N2CCC(N3CCCC4(CN(C)C(=O)O4)C3)CC2)c1C (stereo not drawn),36.7
7,COCCO[C@H]1CCN(c2cc(OC)ncn2)[C@H]1Cc1ccncc1,-39.2
8,Cc1ccc(C(=O)N2CCCN(Cc3cccs3)CC2)n1C,6.683
9,CCC(O)CN1CCN(C(=O)c2ccc(N(C)C)nn2)CC1 (stereo not drawn),-26.6
10,CSCC(CCO)NC(=O)Nc1cc(C)ccc1C (stereo not drawn),40.9
11,COCCN(CCOC)C(=O)c1cccc(Cn2nc(C)cc2C)c1,11.1
12,CC(=O)Nc1cccc2c1ccn2CC(=O)Nc1ncc[nH]1,25.8
13,CCc1nc(C)c(C(=O)NCCNC(=O)Cc2cccc(F)c2)s1,-27.9
14,CN(C)CC(=O)N1CCC2(CC1)Cc1ccccc1CN(C)C2=O,18.6
15,CCS(=O)(=O)c1ccc(CNc2c(Cl)cccc2C#N)cc1,74.9
16,O=C(C1CC1)N1C[C@H]2CNC[C@@]2(C(=O)NCCCc2ccccc2)C1,32.5
17,O=C(NCCC1CCN(CC(F)(F)F)CC1)C1CCCOC1 (stereo not drawn),-10.3
18,COc1ccc(N2CCC(N(C)C(=O)Nc3ccncc3)CC2)cc1,52.8
19,NC(=O)c1nc2c(s1)CCN(Cc1ccccc1)CC2,12.1
20,O=C(NCCSC1CCCC1)c1cnccn1,4.41
21,Cc1nnc(CCNC(=O)[C@H]2CNC[C@@H](C(=O)N3CCCC3)C2)s1,-5.08
22,CN(Cc1cccs1)C(=O)CN1CCCC1Cn1cncn1 (stereo not drawn),23.5
23,CC(C)c1cc(C(=O)N2CCCN(Cc3ccccc3)CC2)n[nH]1,48.4

row,SMILES,INHIBITION [%]
1,CN1CCC/C1=N\S(=O)(=O)c1ccc(NC(=O)c2cccs2)cc1,23.4
2,O=C(c1sccc1Br)N(Cc1cccnc1)C1CC1,25.2
3,CN(CC1COc2ccccc2O1)C(=O)c1ccc(-c2cn[nH]c2)nc1 (stereo not drawn),2.18
4,CCCc1nc(CN(CC)Cc2ccc(S(C)(=O)=O)cc2)no1,-21.9
5,Cc1cc(CNC(=O)Cc2cccs2)ccc1S(C)(=O)=O,-3.68
6,CCn1ncc2c1C(COC)CN(Cc1ccsc1)C2 (stereo not drawn),62.6
7,Cc1cscc1C(=O)Nc1cc(CSCCO)ccn1,52.2
8,Cc1ccc(CC(=O)N2CCc3nnc(N(C)C)cc3C2)s1,12.85
9,CC(=O)NCCNC(=O)CNC1CCCN(c2ccc(C)nn2)C1 (stereo not drawn),47
10,O=C(Nc1ccc(F)cc1)N1C[C@@H]2C[C@H](C(=O)N3CCOCC3)[C@H](C1)O2,1.58
11,CCCNCc1cn(C)nc1-c1cccnc1,2.74
12,O=C1CCC(=O)c2oc3ccccc3c2N1,-23
13,CN(CC1Cc2ccccc2CN1C)C(=O)CSc1ccccn1 (stereo not drawn),-4.91
14,CC(C)NC(=O)NC[C@H]1OC[C@@H](NCc2ccc(S(C)(=O)=O)cc2)[C@@H]1O,49.5
15,CC(=O)c1c(C)nn(S(=O)(=O)c2ccc(C)c(C)c2)c1C,4.97
16,CCc1cnc(CNC(=O)NCCc2ccc(O)cc2)s1,71.1
17,Cc1noc(C)c1-c1ccc(C2CCCN2CCC(N)=O)nc1 (stereo not drawn),30.4
18,Cn1c2ncccc2c(=O)n1CC(=O)NCCC1=CCCCC1,66.8
19,CNC(=O)[C@H]1C[C@H]2OCC[C@H]2N(Cc2ccc(F)cc2)C1,33
20,CC(=O)c1cccc(OCCCC(=O)N(C)CCC(F)(F)F)c1,57.3
21,Cc1nc(NC(=O)OC(C)(C)C)sc1C#N,53.4
22,O=C(c1cccs1)N1CCN(CC2CC2)c2ncccc2C1,-22.5
